A selection: hits, their analogues and other compounds. The true share with any hit is near 3.1%.
S1P3 antag – S1P3 receptor antagonists, primary screen, cell-based; inhibition, % at 4.98 µM; Sphingosine 1-phosphate receptor 3 (Homo sapiens), Q99500; 170,000 tested, 0.27% active; CHO S1P3 NFAT-BLA reporter, FRET fluorescence, antagonist mode; AID 485, 2006;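 active means inhibition above the plate cutoff, the mean inhibition of test wells on that plate plus 3 SD, cut at about 28% in these data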;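 further: cells challenged with S1P at its EC80 of 0.8 µM; blue over green emission ratio from cleaved BLA substrate after 4 h stimulation; 0% = S1P-stimulated wells and 100% = unstimulated DMSO-only wells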
EP2 mod – EP2 receptor modulators, cAMP readout, primary screen, cell-based, HTRF cAMP, PGE2 stimulation | induction, % at 25 µM | AID 940, 2007 | EP2-expressing cells, cAMP HTRF FRET, PGE2 co-stimulation | Prostaglandin E2 receptor EP2 subtype (Homo sapiens), P43116 | 260,000 tested, 0.83% active;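 active means compounds whose cAMP rise, as percent of the full-agonist control response, exceeds 60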;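 further: rat C6 glioma line stably carrying human EP2 under a CMV promoter; the protocol text gives 20 µM as final concentration; 100% = response of wells given 1 µM PGE2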
EP2 antag – human EP2 receptor antagonists, primary screen, TR-FRET cAMP, C6 glioma cells. C6 glioma cells expressing human EP2; cells stimulated with saturating PGE2. inhibition, % at 25 µM. 260,000 tested, 0.52% active. AID 1422, 2008;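 active means percent inhibition above 40 after rounding to a whole number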;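 further: rat C6 glioma host cells with rolipram phosphodiesterase inhibitor present; the protocol text gives 20 µM as final concentration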
Cl transport mod – KCC2 cotransporter modulators, thallium flux, primary screen, cell-based, HEK293 KCC2, FluoZin-2 fluorescence, MLSMR; Solute carrier family 12 member 5 (Homo sapiens), Q9H2X9; KCC2 cells, thallium flux FluoZin-2 fluorescence; B-score of Tl+ flux slope (higher = more flux/activation; lower = inhibition) at 10 µM; 190,000 tested, 2.2% active; AID 1456, 2008;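 active means thallium flux slope and its plate-corrected score both differing from the plate sample mean at a set confidence after two filtering rounds, in either direction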;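 further: slope of fluorescence scaled to starting intensity during 10 to 20 s after thallium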
Target sequence (Q9H2X9 whole entry, looked up): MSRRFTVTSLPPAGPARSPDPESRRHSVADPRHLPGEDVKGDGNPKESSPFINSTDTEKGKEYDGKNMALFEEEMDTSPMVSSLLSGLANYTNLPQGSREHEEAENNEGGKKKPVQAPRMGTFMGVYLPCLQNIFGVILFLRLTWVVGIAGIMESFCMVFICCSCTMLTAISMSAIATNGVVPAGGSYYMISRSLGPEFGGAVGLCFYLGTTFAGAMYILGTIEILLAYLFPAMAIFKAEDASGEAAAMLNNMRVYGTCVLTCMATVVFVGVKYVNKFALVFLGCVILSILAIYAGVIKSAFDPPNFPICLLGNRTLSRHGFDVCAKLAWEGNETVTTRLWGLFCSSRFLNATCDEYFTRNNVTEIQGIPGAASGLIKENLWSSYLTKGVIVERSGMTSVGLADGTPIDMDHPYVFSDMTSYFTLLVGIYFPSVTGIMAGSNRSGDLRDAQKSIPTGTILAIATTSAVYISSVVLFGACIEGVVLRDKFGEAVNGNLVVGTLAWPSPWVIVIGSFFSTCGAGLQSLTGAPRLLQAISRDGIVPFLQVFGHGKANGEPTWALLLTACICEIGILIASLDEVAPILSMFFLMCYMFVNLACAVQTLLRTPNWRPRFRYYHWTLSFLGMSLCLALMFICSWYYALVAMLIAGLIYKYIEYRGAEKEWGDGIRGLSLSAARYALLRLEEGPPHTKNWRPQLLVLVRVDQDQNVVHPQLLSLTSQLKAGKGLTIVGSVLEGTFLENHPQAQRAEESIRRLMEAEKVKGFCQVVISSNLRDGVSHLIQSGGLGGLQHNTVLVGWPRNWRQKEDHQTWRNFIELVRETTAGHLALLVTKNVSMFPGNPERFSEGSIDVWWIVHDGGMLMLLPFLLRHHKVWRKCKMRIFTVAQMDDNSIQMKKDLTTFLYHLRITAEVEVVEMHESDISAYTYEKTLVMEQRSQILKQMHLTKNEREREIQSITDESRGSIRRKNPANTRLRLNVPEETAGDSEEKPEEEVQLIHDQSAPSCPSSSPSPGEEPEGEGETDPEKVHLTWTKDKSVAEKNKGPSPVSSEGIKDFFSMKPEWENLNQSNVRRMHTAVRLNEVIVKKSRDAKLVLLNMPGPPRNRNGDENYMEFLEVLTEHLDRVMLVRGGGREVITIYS
KCC2 sec1 – KCC2 modulators in sodium-free buffer, confirmation, cell-based, HEK293 KCC2, thallium flux, secondary assay; shares compounds with Cl transport mod; FluoZin2 fluorescence; active compounds read high; normalised thallium flux (F/F0 slope) at 10 µM; 3,700 tested, 15% active;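 active means thallium flux slope above the same plate's solvent-only control mean plus 3 SD; inconclusive means the two replicate wells disagree; inactive means no significant difference from solvent-only control wells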
KCC2 bumet counter – thallium flux persisting under bumetanide in KCC2 cells, confirmation, counter-screen for KCC2 modulator project, cell-based, HEK293 KCC2, FluoZin2, secondary assay 3. 3,700 tested, 49% active. shares compounds with Cl transport mod. HEK293-KCC2 + bumetanide/ouabain; active compounds read high. normalized thallium flux at 10 µM;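 active means thallium entry rate above the same plate's blocked-transporter control wells by more than 3 SD; inconclusive means the two repeat wells disagree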;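 further: raw slope of fluorescence over initial fluorescence between 10 and 20 s after thallium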
KCC2 secondary2 – KCC2 modulators without ouabain present, confirmation, cell-based, HEK293 KCC2, thallium flux, FluoZin2, secondary assay 2 | shares compounds with Cl transport mod | 3,700 tested, 23% active | normalized thallium flux at 10 µM | thallium flux FluoZin2 fluorescence; actives lie on both sides; F/F0 rise rate, 10–20 s post-thallium | AID 1715, 2009;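 active means thallium flux slope more than 3 SD above or below the plate's solvent-only control mean, mostly below; inconclusive means the two repeat wells disagreed; inactive means no significant shift from solvent-only controls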;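 further: raw slope with 0.1% DMSO as baseline and bumetanide as block control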
HEK293 Tl flux – thallium flux modulation in parental HEK cells, confirmation, counter-screen for KCC2 modulator project, cell-based, counterscreen 1; shares compounds with Cl transport mod; HEK293 parental cells, thallium flux FluoZin2, ouabain; baseline-ratio fluorescence slope, 10–20 s after thallium; thallium flux rate (normalised fluorescence) at 10 µM; 3,700 tested, 46% active; AID 1716, 2009;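 active means thallium flux rate significantly above the same plate's solvent-only control wells, beyond their mean plus 3 SD; inconclusive means the two replicate wells gave conflicting results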
KCC2 retest ouab – KCC2 inhibitors and activators, ouabain retest, confirmation, HEK-KCC2 cells; raw Tl+ flux slope (below DMSO = inhibition, above = activation) at 10 µM; 3,700 tested, 48% active; AID 1717, 2009; HEK293-KCC2, thallium flux FluoZin2 fluorescence; bidirectional: low = inhibitor, high = activator; shares compounds with Cl transport mod;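 active means thallium flux slope beyond 3 SD from same-plate DMSO control mean in most replicates, usually higher, sometimes lower; inconclusive means repeat tests gave conflicting results; inactive means no significant difference from controls in most replicates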;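 further: slope of initial-normalized fluorescence between seconds 10 and 20 after thallium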
HEK293 Tl flux2 – native HEK Tl+ uptake effects, second counter-screen – HEK cells, counterscreen 2, counter-screen for KCC2 modulator project, confirmation; shares compounds with Cl transport mod; HEK293 parental, thallium flux FluoZin-2 fluorescence slope; thallium flux slope at 10 µM; 3,700 tested, 33% active; AID 1718, 2009;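 active means thallium flux slope above the same plate's solvent-control mean plus 3 SD in both duplicate wells; inconclusive means duplicate wells that disagreed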;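 further: run without ouabain in cells lacking the KCC2 cotransporter; slope of fluorescence scaled to its starting value between 10 and 20 s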
* hit, by the source's call.

For Cc1ccc(C(=O)Nc2nc(=O)n(C(=O)c3ccccc3Cl)s2)cc1 the results were EP2 mod 7, EP2 antag 11, Cl transport mod -7.2*, KCC2 sec1 0.0061, KCC2 bumet counter inconclusive, KCC2 secondary2 0.024*, HEK293 Tl flux 0.0063, KCC2 retest ouab 0.012* and HEK293 Tl flux2 0.0089.
Screening O=C(NC(=S)Nc1cccc([N+](=O)[O-])c1)c1ccco1 returned S1P3 antag -1, EP2 mod -7, EP2 antag 10, Cl transport mod 28*, KCC2 sec1 0.022*, KCC2 bumet counter 0.079*, KCC2 secondary2 inconclusive, HEK293 Tl flux inconclusive, KCC2 retest ouab 0.062* and HEK293 Tl flux2 0.025*.
For CCCOc1cccc(/C(O)=C2/C(=O)C(=O)N(Cc3cccnc3)C2c2ccncc2)c1 (configuration not stated) the results were EP2 mod 4 and EP2 antag 4.
Screening Cc1ccc(C(=O)O)cc1-c1ccc(/C=C2/NC(=O)N(c3ccccc3)C2=O)o1 returned EP2 mod -27, EP2 antag 14, Cl transport mod -4.6*, KCC2 sec1 0.0067, KCC2 bumet counter 0.0051, KCC2 secondary2 0.022*, HEK293 Tl flux 0.0074, KCC2 retest ouab 0.014* and HEK293 Tl flux2 0.0093.
For CC(C)Cn1c(N)c(C(=O)CSc2ncnc3sc4c(c23)CCCC4)c(=O)n(C)c1=O the results were S1P3 antag 13, EP2 mod 13, EP2 antag 2, Cl transport mod 7.9*, KCC2 sec1 0.018, KCC2 bumet counter 0.014*, KCC2 secondary2 0.031, HEK293 Tl flux 0.014*, KCC2 retest ouab 0.021* and HEK293 Tl flux2 0.014*.
`COc1ccc(OC)c(C2=Nn3c(nnc3C3CCCCC3)SC2)c1` gave EP2 mod 42, EP2 antag 8 and Cl transport mod -1.5.
`CSc1n[nH]c2nc3c(c(=O)n12)C1(CCCCC1)Cc1ccccc1-3` gave S1P3 antag 5, EP2 mod -11 and EP2 antag 16.
Cc1ccc2cc(C(c3nnnn3Cc3ccc(F)cc3)N3CCCc4ccccc43)c(=O)[nH]c2c1C (configuration not stated) was read as EP2 mod -10 and EP2 antag 15.
CN(Cc1ccccc1)c1nc2nonc2nc1N1CCCC(CN2CCCC2=O)C1 (configuration not stated) was read as S1P3 antag 6, EP2 mod 5, EP2 antag 10, Cl transport mod -5.4*, KCC2 sec1 0.016, KCC2 bumet counter 0.0045, KCC2 secondary2 0.019*, HEK293 Tl flux 0.0071, KCC2 retest ouab 0.013 and HEK293 Tl flux2 0.0096.
`COc1ccc(CN2CN=C(Nc3nc4ccccc4s3)NC2)cc1` gave EP2 mod -74, EP2 antag 7, Cl transport mod -5.4*, KCC2 sec1 0.0057, KCC2 bumet counter 0.0047, KCC2 secondary2 0.029, HEK293 Tl flux 0.0074, KCC2 retest ouab 0.019 and HEK293 Tl flux2 0.011.
For COn1cnnc1-c1ccccc1 the results were S1P3 antag 3, EP2 mod -2, EP2 antag 12, KCC2 sec1 0.0065, KCC2 bumet counter 0.0046, KCC2 secondary2 0.031, HEK293 Tl flux 0.0076, KCC2 retest ouab 0.018 and HEK293 Tl flux2 0.01.
For C/C(=N\NC(=S)Nc1ccc(C)c(C)c1)c1ccc(N2CCOCC2)cc1 the results were S1P3 antag -15, EP2 mod -18, EP2 antag 8, Cl transport mod 5*, KCC2 sec1 0.011, KCC2 bumet counter 0.033*, KCC2 secondary2 0.032, HEK293 Tl flux 0.015*, KCC2 retest ouab 0.023 and HEK293 Tl flux2 0.011.
For Cc1cccc(C)c1-n1cccc1/C=C1/C(=N)N2C(=NC1=O)SN=C2S(C)(=O)=O the results were S1P3 antag -5, EP2 mod -21, EP2 antag 9, Cl transport mod -4.5*, KCC2 sec1 0.0074, KCC2 bumet counter 0.0062, KCC2 secondary2 0.034, HEK293 Tl flux 0.0065, KCC2 retest ouab 0.015* and HEK293 Tl flux2 0.011.
For Cc1nc(C)n(C(C)CNS(=O)(=O)c2ccc3c(c2)NC(=O)CO3)n1 (configuration not stated) the results were EP2 mod -20 and EP2 antag 4.
Screening Cc1cc(C)cc(NC(=O)c2oc3ccccc3c2COc2ccccc2)c1 returned S1P3 antag 0, EP2 mod 55, EP2 antag 8, Cl transport mod -4.8*, KCC2 sec1 0.0084, KCC2 bumet counter 0.0061, KCC2 secondary2 0.031, HEK293 Tl flux 0.0079, KCC2 retest ouab 0.018 and HEK293 Tl flux2 0.011.
Screening O=C(NC(=S)Nc1ccc(-c2nc3ncccc3o2)cc1)c1ccccc1F returned S1P3 antag -3, EP2 mod -8, EP2 antag 10, Cl transport mod 4.7*, KCC2 sec1 0.0081, KCC2 bumet counter 0.013*, KCC2 secondary2 0.033, HEK293 Tl flux 0.011*, KCC2 retest ouab inconclusive and HEK293 Tl flux2 0.011.
`COc1cc(NC(=O)CSc2nccc(=O)[nH]2)c(C)cc1[N+](=O)[O-]` gave S1P3 antag 1, EP2 mod 19, EP2 antag 15, Cl transport mod -3.4*, KCC2 sec1 0.0067, KCC2 bumet counter 0.0046, KCC2 secondary2 0.03, HEK293 Tl flux 0.007, KCC2 retest ouab 0.018 and HEK293 Tl flux2 0.0098.
CCOC(=O)c1c(NCc2ccccc2)n[nH]c1C was read as S1P3 antag 7, EP2 mod 29, EP2 antag 4 and Cl transport mod -0.78.
`COc1ccc(OC)c(NC(=O)CN2CCN(Cc3ccc4c(c3)OCO4)CC2)c1` gave EP2 mod -29 and EP2 antag 10.

Source: PubChem BioAssay
